In the library only some 7.6% were active in any assay of this set; here they are far more common.
p53 reactivation = re-activators of mutant p53. AID 504706. 320,000 tested, 0.063% active. Potency, µM (top dose mostly 92.2 µM), most hits filed as activators. H1299 p53-A138V BP100-luciferase reporter, luminescence, 24 h; also: nearly all actives have a fitted effect of over 45% in size
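p53-null H1299 cells stably carrying temperature-sensitive p53-A138V and a BP100-luciferase reporter were pinned with compounds (4-point, 1:5 series) and held 24 hrs at 37 deg C. Luminescence was read 10 min after detection reagent.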
Giardia killer = kills Giardia lamblia; Giardia lamblia trophozoite viability; activity change, % at 7.66 µM, hits read low; 340,000 tested, 0.15% active; in the data active = activity change below about -80%; inconclusive = between about -30% and that limit;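 also: parasites exposed to compound for two days anaerobically before the ATP read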
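Giardia trophozoites, 100 cells per well, were exposed to compounds for 48 hrs at 37 deg C under anaerobic conditions; viability was then read as ATP content by bioluminescence after 15-30 min at room temperature.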
VP16 counter = counter-screen for ROR gamma inhibitors: Gal4-VP16 reporter. Drosophila S2 Gal4-VP16 UAS-luciferase, luminescence, 20 h. AID 2546. 310,000 tested, 3.5% active. Potency, µM (titrated, usually from 53.6 µM), actives largely listed as inhibitors;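 also: Gal4-VP16 expression switched on by copper sulfate through the metallothionein promoter; nearly all actives have a fitted effect of over 50% in size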
RORgamma inh = ROR gamma (mouse) transcription inhibition; Drosophila S2 Gal4-RORgamma UAS-luciferase reporter, 20 h; Potency, µM (highest dose often 53.6 µM), most hits filed as inhibitors; 310,000 tested, 5.4% active; also: nearly all actives have a fitted effect of over 60% in size
Target sequence (P51450 whole entry, looked up, the tested form may be a part): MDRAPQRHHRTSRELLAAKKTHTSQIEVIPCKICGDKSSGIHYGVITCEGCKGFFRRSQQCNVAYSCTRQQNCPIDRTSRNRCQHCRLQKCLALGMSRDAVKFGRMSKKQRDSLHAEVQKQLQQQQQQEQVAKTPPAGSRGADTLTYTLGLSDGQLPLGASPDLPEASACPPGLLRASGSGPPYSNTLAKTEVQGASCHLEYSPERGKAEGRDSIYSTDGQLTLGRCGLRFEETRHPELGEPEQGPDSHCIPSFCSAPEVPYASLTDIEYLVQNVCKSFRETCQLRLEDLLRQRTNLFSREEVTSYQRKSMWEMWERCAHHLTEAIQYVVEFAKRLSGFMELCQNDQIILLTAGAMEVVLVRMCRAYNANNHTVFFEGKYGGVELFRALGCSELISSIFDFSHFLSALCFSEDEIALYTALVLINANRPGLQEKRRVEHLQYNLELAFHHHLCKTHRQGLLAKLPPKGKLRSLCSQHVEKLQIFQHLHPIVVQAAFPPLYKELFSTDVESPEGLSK
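Luciferase reporter read in Schneider cells carrying Gal4-RORγ (mouse) and UAS-Photinus luciferase; cells given compound 1 h before 700 uM copper sulfate induction, then incubated 20 h at ambient temperature.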
BRCA1 expr up = activators of BRCA1 expression. MCF7-BRCA1-FFLuc reporter, luminescence, 48 h; response scale: scaled: vehicle 0%, 10 µM genistein 100%. Potency, µM (titrated, usually from 46.1 µM), actives largely listed as activators. 380,000 tested, 1.1% active. AID 624202; also: nearly all actives have a fitted effect of over 80% in size
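MCF7-BRCA1-FFLuc cells, 2000/well in phenol-red-free MEM, attached 2 h then treated 48 h at 37 C. Luciferase luminescence read 15 min after reagent; normalized to genistein maximum activation (10microM) and DMSO, concentration-response fitted.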
ELG1 repair inh = ELG1-dependent DNA repair inhibition | AID 504467 | Potency, µM (doses to about 46.1 µM), most hits filed as inhibitors | 330,000 tested, 2.3% active | HEK293T ELG1-luciferase reporter, luminescence, 16 h; DNA damage induced by 5-fluorouridine; also: nearly all actives have a fitted effect of over 55% in size
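Overnight (16 hr) co-exposure of 2,000 cells/well to 5-fluorouridine and compound at 37 °C preceded detection. Luciferase was quantified via ONE-Glo luminescence; loss of signal denotes inhibition.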
Each line names hits and unclear results; the compound was inactive in the other large screens. Unless noted, calls follow the shape of the dose curve; as a rule, active = well fitted curve in the direction sought with a large enough effect; inconclusive = small, poorly fitted or top-dose-only effect, or another doubt; inactive = no such curve, though single readings can be large; an effect the other way counts as inactive or inconclusive.

Cc1ccc(-c2n[nH]c(=S)n2/N=C/c2cccs2)cc1	VP16 counter 3.2µM, RORgamma inh 5µM
O=[N+]([O-])c1ccc(O)c(C2=NNC(c3ccccc3F)C2)c1 (configuration not stated)	p53 reactivation inconclusive, VP16 counter inconclusive, RORgamma inh 6.3µM, ELG1 repair inh inconclusive
CC(=O)N1CCc2c(sc3c2c(=O)n(-c2cccc(Cl)c2C)c(=O)n3Cc2ccccc2C)C1	none (no result: p53 reactivation, Giardia killer, VP16 counter, RORgamma inh, ELG1 repair inh)
COCc1ccc(C(=O)N(C)CC2CCCN(CCc3ccc(OC)cc3)C2)o1 (configuration not stated)	p53 reactivation inconclusive, VP16 counter inconclusive, BRCA1 expr up 13µM, ELG1 repair inh inconclusive
Fc1ccc(CNC(=S)Nc2cccc(Cl)c2)cc1	VP16 counter 11µM, RORgamma inh 5.6µM
Cc1cccc(/C=N/NC(=O)c2cc3c(s2)-c2ccccc2CC3)c1	ELG1 repair inh inconclusive
Cc1ccc(NC(=S)NCc2ccc3c(c2)OCO3)cc1C	VP16 counter inconclusive, RORgamma inh 13µM, ELG1 repair inh inconclusive
Cc1ccc2nc(NS(=O)(=O)c3cn(C)nc3C)sc2c1	VP16 counter 11µM, RORgamma inh 14µM, ELG1 repair inh inconclusive
CSCCC1NC(=O)N(CC(=O)Nc2ccc(-c3ccccc3)cc2)C1=O (configuration not stated)	VP16 counter inconclusive
CC(=O)c1c(C)[nH]c(C(=O)OCC(=O)Nc2ccc(Cl)cc2[N+](=O)[O-])c1C	VP16 counter 5.01µM, RORgamma inh inconclusive, ELG1 repair inh 3.66µM
CC(C)(C)S(=O)(=O)c1cnc2c(-c3ccsc3)cnn2c1N	RORgamma inh 4.47µM, ELG1 repair inh inconclusive
CC1(C)CC(=O)C2=C(C1)NC(Nc1nc3ccccc3o1)=NC21CCCCC1	none
CSc1nsc(N/N=C/c2ccc3c(c2)OCO3)c1C#N	p53 reactivation inconclusive, BRCA1 expr up 4µM, ELG1 repair inh inconclusive
CC(=O)c1c(N2CCCC2)[nH]c(-c2ccccc2)nc1=S	VP16 counter 7.9µM, RORgamma inh 5.6µM
CN(C)CCNC(=S)Nc1ccc(Cl)cc1Cl	ELG1 repair inh inconclusive
CC(=O)c1c(C)[nH]c(C(=O)Nc2ccc(Cl)c(S(=O)(=O)N(C)C)c2)c1C	ELG1 repair inh inconclusive
FC(F)(F)c1cccc(NC(=S)NC2CCCC2)c1	Giardia killer inconclusive, VP16 counter 8.9µM, RORgamma inh 5µM
O=C(Nc1nnc(Cc2ccc([N+](=O)[O-])cc2)s1)c1ccc2c(c1)OCO2	none
CCO[C@H]1OC(C(=O)NC2CC2)=C[C@@H](C2CCCCC2)[C@@H]1CCCO	none
COc1ccc(NS(=O)(=O)c2cc(NC(=O)c3ccc(Cl)cc3)ccc2N2CCOCC2)cc1	ELG1 repair inh 9.2µM (no result: VP16 counter, RORgamma inh)
c1ccc2c(c1)ncn2Cc1nnc2sc(-c3ccncc3)nn12	RORgamma inh inconclusive, ELG1 repair inh inconclusive
CC(C)[C@H](NS(=O)(=O)c1ccccc1)C(=O)OCC(=O)NC(=O)NC1CCCCC1	ELG1 repair inh 16µM (no result: VP16 counter, RORgamma inh)
Cc1occc1C(=O)N/N=C/C=C/c1ccccc1	VP16 counter inconclusive, RORgamma inh 7.08µM, BRCA1 expr up 10µM, ELG1 repair inh inconclusive
CC(C)c1nc2ccc(Br)cn2c1NC1CCCC1	VP16 counter inconclusive, RORgamma inh 7.08µM, ELG1 repair inh inconclusive
CCOc1ccc(-n2c(-c3ccc(Br)cc3)c[n+]3c2CCCCC3)cc1	VP16 counter 22µM, RORgamma inh inconclusive, ELG1 repair inh inconclusive
Nc1nnnn1/N=C/C=C/c1ccccc1	ELG1 repair inh inconclusive
COc1ccc(-n2c(=S)[nH]c3cc(C(=O)NCc4ccc(F)cc4)ccc3c2=O)c(OC)c1	VP16 counter inconclusive, RORgamma inh inconclusive
CCn1c(C)nc2cc(C(=O)N/N=C/c3cccc(O)c3O)ccc21	p53 reactivation inconclusive, VP16 counter 11µM, RORgamma inh 2.2µM, ELG1 repair inh inconclusive
CCOc1cc2[nH]c(=S)n(CCCOC)c(=O)c2cc1OCC	VP16 counter inconclusive, RORgamma inh 11µM
Cn1nc(C(=O)Nc2cccc(S(=O)(=O)N3CCCCC3)c2)c2ccccc2c1=O	none (no result: VP16 counter, RORgamma inh)
Cc1ccc(/C=C/C(=O)c2ccccc(=O)c2O)cc1C	VP16 counter 3.5µM, RORgamma inh 2.8µM, ELG1 repair inh 21µM
Nc1c(C(=O)NCCN2CCOCC2)c2nc3ccccc3nc2n1-c1cccc(F)c1	ELG1 repair inh inconclusive
CCN1C(=O)[C@@H]2[C@H]3C(=CC[C@H]2C1=O)C(=O)[C@H]1OC1[C@H]3O (some centres not stated)	VP16 counter inconclusive, RORgamma inh 2µM (no result: p53 reactivation, Giardia killer, BRCA1 expr up, ELG1 repair inh)
N#CC(c1cccc(Cl)c1)c1ccc2c(C(F)(F)F)cc(C(F)(F)F)nc2n1 (configuration not stated)	VP16 counter 3.98µM, RORgamma inh 5.01µM (no result: p53 reactivation, ELG1 repair inh)
CC1CC(CC(C)C(=O)Nc2nncs2)C(=O)O1 (configuration not stated)	none
COc1cccc(CN(C)C(=O)c2ccc(NS(=O)(=O)c3ccc4[nH]c(=O)[nH]c4c3)cc2)c1OC	none (no result: p53 reactivation, VP16 counter, RORgamma inh)
Cc1cc(C(=O)N/N=C/c2cc(Cl)cc([N+](=O)[O-])c2O)n[nH]1	VP16 counter inconclusive, RORgamma inh 7.9µM, ELG1 repair inh 13µM
COc1ccc(-c2csc(NC3OC(=O)c4c3ccc(OC)c4OC)n2)cc1OC (configuration not stated)	VP16 counter 7.9µM, RORgamma inh 3.5µM
CCOc1cccc(/C=N/NC(=S)Nc2cc(S(=O)(=O)N3CCOCC3)ccc2N2CCOCC2)c1O	VP16 counter 10µM, RORgamma inh inconclusive, ELG1 repair inh 5.8µM
O=C(COC(=O)Cc1ccc(Cl)c(Cl)c1)NCc1ccco1	none (no result: VP16 counter, RORgamma inh)
CCN(CC)C(=O)CSc1nnc2nnc3cc(Cl)ccc3n12	Giardia killer -81, ELG1 repair inh inconclusive
CCc1nnc(NC(=O)CSc2nnnn2-c2cccc(C(=O)OC)c2)s1	none
COc1ccc(NC(=S)Nc2ccc(S(=O)(=O)N3CCOCC3)cc2)c(OC)c1	ELG1 repair inh 23.1µM
COc1cccc(-n2ccnc2SCC(=O)N2CCCc3ccccc32)c1	none
O=C1CCCC2=C1C1O[C@](c3ccsc3)(Cc3c1ccc1ccccc31)O2	none (no result: p53 reactivation, Giardia killer, BRCA1 expr up, ELG1 repair inh)
CCOc1cc2[nH]c(=S)n(C3CC3)c(=O)c2cc1OCC	VP16 counter 16µM, RORgamma inh 4.5µM, ELG1 repair inh inconclusive
COc1c(C)cccc1C(=O)Nc1ccc(N2CCOCC2)c(Cl)c1	p53 reactivation inconclusive, BRCA1 expr up 2.5µM, ELG1 repair inh inconclusive
COc1ccc(-c2c(C)nn3c(N4CCOCC4)cc(C)nc23)cc1OC	ELG1 repair inh 16.4µM
COc1ccc(OCc2cccc(C(=O)O)c2)cc1	VP16 counter inconclusive, RORgamma inh 1.78µM, ELG1 repair inh inconclusive
CCOC(=O)N1CCC(c2cc(=O)n3[nH]c(C)c(-c4ccc(F)cc4)c3n2)CC1	VP16 counter 13µM, RORgamma inh 10µM
Nc1nonc1-n1nnc(C(=O)N/N=C/c2ccccc2Cl)c1-c1ccc2c(c1)OCO2	ELG1 repair inh inconclusive
COC(=O)c1ccc(Oc2cc(C)nc(-n3nc(C)cc3C)n2)cc1	VP16 counter 3.2µM, RORgamma inh 0.28µM, ELG1 repair inh inconclusive
CCC(C)NC(=O)Cn1nc(Cc2ccncc2)c2ccccc2c1=O (configuration not stated)	none
